# Sampled rows, rich in hits. Any-hit rate of the full collection: about 3.1%.
# EPAC1 ag val: validation of human EPAC1 agonists; Potency, µM, for inactives: max response, positive = active, hits mostly activators; AID 1645883; EPAC1 Rap1b BODIPY-GDP exchange, fluorescence; O95398; 16,000 tested, 1% active; also: nearly all actives have a fitted effect of over 70% in size
# EPAC2 antag: human EPAC2 antagonism, validation; Q8WZA2; AID 1645886; Potency, µM (series often up to 112 µM), inactives show at the top dose activity, negative = inhibition, most hits filed as inhibitors; 16,000 tested, 1.7% active; EPAC2 Rap1B BODIPY-GDP exchange, fluorescence;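 also: 100% = activation by cAMP agonist control; nearly all actives have a fitted effect of over 40% in size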
# Target sequence (Q8WZA2 whole entry, looked up): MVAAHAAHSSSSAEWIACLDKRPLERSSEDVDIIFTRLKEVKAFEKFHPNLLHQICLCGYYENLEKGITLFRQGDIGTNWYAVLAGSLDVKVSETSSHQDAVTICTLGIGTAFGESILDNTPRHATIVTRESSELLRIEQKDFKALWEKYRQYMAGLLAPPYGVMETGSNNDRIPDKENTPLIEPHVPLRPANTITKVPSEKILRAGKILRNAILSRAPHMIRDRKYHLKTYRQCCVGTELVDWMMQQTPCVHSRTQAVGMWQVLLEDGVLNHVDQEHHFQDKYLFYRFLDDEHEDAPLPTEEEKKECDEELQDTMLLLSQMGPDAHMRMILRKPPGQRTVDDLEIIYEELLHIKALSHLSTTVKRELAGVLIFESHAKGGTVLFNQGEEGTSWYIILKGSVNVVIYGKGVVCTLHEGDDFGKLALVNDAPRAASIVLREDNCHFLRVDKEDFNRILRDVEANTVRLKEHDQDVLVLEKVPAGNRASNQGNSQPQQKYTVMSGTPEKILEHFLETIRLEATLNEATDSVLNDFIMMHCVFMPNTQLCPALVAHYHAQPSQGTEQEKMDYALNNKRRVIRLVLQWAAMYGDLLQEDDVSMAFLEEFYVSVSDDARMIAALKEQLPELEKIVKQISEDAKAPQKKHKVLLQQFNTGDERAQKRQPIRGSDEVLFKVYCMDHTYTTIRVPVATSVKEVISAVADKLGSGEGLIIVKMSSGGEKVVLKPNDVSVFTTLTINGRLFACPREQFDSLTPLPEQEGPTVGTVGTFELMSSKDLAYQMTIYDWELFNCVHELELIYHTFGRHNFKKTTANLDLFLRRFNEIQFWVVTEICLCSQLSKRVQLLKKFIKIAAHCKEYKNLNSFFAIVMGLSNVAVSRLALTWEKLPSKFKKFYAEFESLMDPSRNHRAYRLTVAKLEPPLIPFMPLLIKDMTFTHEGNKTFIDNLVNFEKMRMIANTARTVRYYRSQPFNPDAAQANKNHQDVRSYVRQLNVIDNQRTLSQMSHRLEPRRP
#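 Normalized against a 6.5 mM cAMP agonist control, compounds were tested on 100 nM EPAC2 exchanging Rap1B-bound BODIPY-GDP (250 nM) for 50 uM GDP. Fluorescence drop (ex 480, em 540 nm) was tracked at room temperature over 30 min at 5-min intervals.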
# * hit, by the source's call; i = inactive; ? = inconclusive; ! = not confirmed by another sample; [ ] = remark or other dose. Calls follow the shape of the dose curve; as a rule, active = well fitted curve in the direction sought with a large enough effect; inconclusive = small, poorly fitted or top-dose-only effect, or another doubt; inactive = no such curve, though single readings can be large; an effect the other way counts as inactive or inconclusive. Unless noted, % is scaled to controls: 0 for no effect and ±100 for the full control effect; potency is read from the fitted curve at half-maximal effect.
SMILES,EPAC1 ag val,EPAC2 antag
CN(C)c1ncc2nc(-c3cccs3)c(=O)n(C3CC3)c2n1,100µM*,63%
Cc1ncc2c(c1CNS(=O)(=O)c1cccs1)CCN(C(=O)/C=C/c1cc(F)cc(F)c1)C2,14%,-14%
NC(=O)[C@@H]1C[C@]2(NC(=O)NC2=O)c2cc(F)ccc2O1,-22%,-6%
COc1ccc(CNc2ccnc(-c3ccc4c(c3)OCO4)n2)c(OC)c1,15%,-24%
CN(C)c1ccc(/C=C/c2ccnc3c2ccc2ccccc23)cc1,?,33%
CCCCCCCCCCCCCCCCCCN(CCCCCCCCCCCCCCCCCC)c1ccc(/C=C/c2ccnc3ccccc23)cc1,-17%,-27%
Nc1ncnc2c1ncn2[C@@H]1O[C@H](COP(=O)(O)OP(=O)(O)OP(=O)(O)OP(=O)(O)OC[C@@H]2O[C@H](n3cnc4c(N)ncnc43)[C@@H](O)[C@H]2O)[C@@H](O)[C@H]1O,19%,-1%
Cc1noc(C)c1CC(=O)NCC1Cc2cc(-c3cccc(OC(F)(F)F)c3)ccc2O1 (stereo not drawn),-13%,?
CCCCCCCCCCCC(=O)OC[C@@H](O)C1OC[C@H](O)[C@H]1O (stereo partly drawn),-129%,?
O=C1C=CC(=C(c2ccc(O)cc2)c2ccc(O)cc2)C=C1,100µM*,?
COc1ccc(OC)c2c(/C=C/c3c[nH]c4ccccc34)ccnc12,-27%,-9%
Cc1ccc2c(/C=C/c3ccc(N(C)C)cc3)ccnc2c1C,100µM*,6%
COc1ccccc1CNc1ccnc(-c2ccc3c(c2)OCO3)n1,100µM*,?
C=C1CC[C@H](O)CC1=C/C=C1\CCC[C@]2(C)[C@@H]([C@H](C)CCCC(C)(C)O)CC[C@@H]12,-21%,2%
CN(C)c1ncc2nc(CCc3ccccc3)c(=O)n(-c3ccccc3)c2n1,112µM*,-1%
C=Nc1ccc(/C=C/c2ccnc3ccccc23)cc1,100µM*,28%
CCOC(=O)C1=C(C)NC(=S)NC1c1cccc(O)c1 (stereo not drawn),7%,-42%
O=C1CCC[C@@H]2CC(N(Cc3cc4ccccc4s3)c3ccccc3)C[C@@H]3CCN1[C@H]23 (stereo partly drawn),100µM*,-4%
COc1ccc(-c2nc3cnc(N(C)C)nc3n(-c3ccccc3)c2=O)cc1,-94%,30%
OCCN1CCN(CCCN2c3ccccc3Sc3ccc(C(F)(F)F)cc32)CC1,17%,50µM*!
COC(=O)c1ccc(CN2CCOc3ccc(CN4CCC(O)(c5cccnc5)CC4)cc3C2)cc1,0%,8%
O=C(OC[C@H]1O[C@@H](OC(=O)c2cc(O)c(O)c(OC(=O)c3cc(O)c(O)c(O)c3)c2)[C@H](OC(=O)c2cc(O)c(O)c(OC(=O)c3cc(O)c(O)c(O)c3)c2)[C@@H](OC(=O)c2cc(O)c(O)c(OC(=O)c3cc(O)c(O)c(O)c3)c2)[C@@H]1OC(=O)c1cc(O)c(O)c(OC(=O)c2cc(O)c(O)c(O)c2)c1)c1cc(O)c(O)c(OC(=O)c2cc(O)c(O)c(O)c2)c1,-126%,22µM*
CCCc1nc(C(C)(C)O)c(C(=O)OCc2oc(=O)oc2C)n1Cc1ccc(-c2ccccc2-c2nn[nH]n2)cc1,-19%,-20%
COC(=O)C1=C(C)NC(C)=C(C(=O)OCCSc2ccccc2)[C@@H]1C,17%,?
CC(C)C(=O)OCC(=O)[C@@]12O[C@H](C3CCCCC3)O[C@@H]1C[C@H]1[C@@H]3CCC4=CC(=O)C=C[C@]4(C)[C@H]3[C@@H](O)C[C@@]12C,-16%,4%
SMILES,EPAC1 ag val,EPAC2 antag
Cc1cnc(C)c(-c2ccc3c(c2)CC(CNC(=O)Cc2c(C)[nH]c4ccccc24)O3)n1 (stereo not drawn),-7%,-17%
COCC(C)NCc1cc2ccc(OC)cc2nc1N1CCN(c2ccc(F)cc2)CC1 (stereo not drawn),10%,-13%
O=c1cnc2cnc(OCc3ccccc3)nc2n1CCc1ccccc1,?,22µM*
OCCN1CCN(CCCN2c3ccccc3Sc3ccc(Cl)cc32)CC1,2%,35µM*!
C#CCC(Cc1cnc2nc(N)nc(N)c2n1)c1ccc(C(=O)N[C@@H](CCC(=O)O)C(=O)O)cc1 (stereo partly drawn),5%,-6%
CN=C(N)NC(=O)Nc1c(C)cccc1C,2%,16%
CC(=O)c1ccc2c(c1)N(CCCN1CCN(CCO)CC1)c1ccccc1S2,7%,54%
Oc1cc(-c2nc3ccccc3s2)cc2c1OCCN(Cc1cn[nH]c1-c1ccc(Cl)cc1)C2,-3%,-24%
COC(=O)C1=C(C)NC(C)=C(C(=O)OCC(C)=O)C1c1ccccc1[N+](=O)[O-] (stereo not drawn),9%,-8%
Cc1cc(C)c(S(=O)(=O)Nc2ccccc2C(F)(F)F)c(C)c1,6%,45µM*
COc1cccc(Nc2ncc3nc(-c4ccccc4)c(=O)n(C4CC4)c3n2)c1,-37%,-12%
C[C@@H]1CN(Cc2ccc3c(c2)CN(Cc2nc(-c4ccccc4)cs2)CCO3)C[C@H](C)O1,10%,-7%
C=C1CC[C@H](O)CC1=C/C=C1\CCC[C@]2(C)[C@@H]([C@H](C)CC[C@@H](O)C(C)(C)O)CC[C@@H]12,-7%,-27%
O=C(c1csnn1)N1CCC2(CC1)CN(c1ccccc1)C2,-38%,-9%
COc1ccc(C(=O)N2CCC3(CCCN(c4ccccc4)C3)CC2)cc1,-20%,-20%
CC(=O)N1CCC[C@H]1C(=O)NCC1Cc2cc(-c3cccc(OC(F)(F)F)c3)ccc2O1 (stereo partly drawn),4%,71µM*
C=C[C@]1(C)C[C@@H](OC(=O)CSC(C)(C)CNC(=O)[C@H](N)C(C)C)[C@]2(C)[C@H](C)CC[C@]3(CCC(=O)[C@H]32)[C@@H](C)[C@@H]1O,-6%,-25%
O=c1c(-c2ccc(Cl)cc2)nc2cncnc2n1Cc1ccccc1,?,-28%
CCC(=O)O[C@]1(C(=O)CCl)[C@@H](C)C[C@H]2[C@@H]3C[C@H](F)C4=CC(=O)C=C[C@]4(C)[C@@]3(F)[C@@H](O)C[C@@]21C,11%,?
CN1CCN(c2ncc3nc(-c4cccs4)c(=O)n(Cc4ccc(F)cc4)c3n2)CC1,13%,2%
Cc1nc(C)c(CC(=O)N2CCOc3ccc(CN4CCN(c5ccccn5)CC4)cc3C2)s1,-12%,0%
Nc1ccc(O)c(C(=O)O)c1,?,8%
COC(=O)c1ccccc1-c1cc(C)cc2c1OC(CNC(=O)c1ccn(C)n1)C2 (stereo not drawn),1%,?
O=c1c(-c2cccs2)nc2cnc(N3CCOCC3)nc2n1Cc1cccs1,10%,6%
COC(=O)c1c(OC)cc2c(c1C)Oc1c(Cl)c(OC(C)=O)c(Cl)c(C)c1C(=O)O2,-25%,11µM*
COc1cc(CNC(=O)CCCC/C=C/C(C)C)ccc1O,-36%,40µM*!
